Measurements as given in PubChem BioAssay (NCI).
This is part of a sample that, as a whole, favours compounds with a hit. Of some 79,000 tested, about 15% had one in any assay. Activity calls are given as the source filed them. Rule as the data show it: active = growth inhibition above about 70%; inactive = the rest.

Experiments:
[1] = NCI Yeast Anticancer Drug Screen. Data for the wt1 strain (AID 149);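 also: 0% = growth of vehicle-treated wt1 cultures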; conditions: S. cerevisiae wt1 strain (SPY 50644) growth inhibition, active compounds read high
Method in brief: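 Vehicle-normalised growth inhibition; strain wt1; compound exposure.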

[2] = NCI Yeast Anticancer Drug Screen. Data for the rad50EPP+ strain (AID 151);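 also: 0% = growth of vehicle-treated control cultures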; conditions: S. cerevisiae rad50 mutant strain, active compounds read high
Method in brief: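 Yeast strain carrying rad50 alteration (rad50EPP+) exposed to compounds; growth inhibition measured relative to vehicle-treated controls.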

[3] = NCI Yeast Anticancer Drug Screen. Data for the rad50 strain (AID 155);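 also: 0% = growth of vehicle-only cultures of the same strain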; conditions: S. cerevisiae rad50 strain growth inhibition, active compounds read high
Method in brief: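 A DNA repair-deficient yeast mutant serves as the test organism; compound-induced growth inhibition is calculated against vehicle-treated cells.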

[4] = NCI Yeast Anticancer Drug Screen. Data for the mec2-1 strain (AID 157); conditions: S. cerevisiae mec2-1 strain, active compounds read high
Method in brief: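 mec2-1 yeast strain, carrying an alteration in DNA damage repair or cell cycle control, was exposed to compounds; growth inhibition was measured relative to vehicle-treated controls.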

[5] = NCI Yeast Anticancer Drug Screen. Data for the sgs1 mgt1 strain (AID 161);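 also: 0% = growth of cultures given vehicle only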; conditions: S. cerevisiae sgs1 mgt1 strain, active compounds read high
Method in brief: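 Growth of a repair-deficient yeast mutant was monitored after compound treatment and expressed as inhibition relative to vehicle-treated cultures.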

[6] = NCI Yeast Anticancer Drug Screen. Data for the CLN2oe strain (AID 163);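 also: 0% = growth of vehicle-only control cultures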; conditions: S. cerevisiae CLN2oe strain, active compounds read high
Method in brief: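 Yeast cells carrying a defined cell-cycle control alteration were exposed to test compounds. Growth inhibition was scored against vehicle-treated control cultures.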

[7] = NCI Yeast Anticancer Drug Screen. Data for the cln2 rad14 strain (AID 165);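 also: 0% = growth equal to vehicle treated cultures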; conditions: S. cerevisiae cln2 rad14 strain, active compounds read high
Method in brief: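 Yeast carrying cln2 and rad14 alterations (cell cycle control and DNA damage repair) were exposed to compounds. Growth inhibition was measured against vehicle-treated controls.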

[8] = NCI Yeast Anticancer Drug Screen. Data for the bub3 strain (AID 167); conditions: S. cerevisiae bub3 mutant strain, active compounds read high
Method in brief: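 Inhibition values come from growth of compound-treated mutant yeast normalised to vehicle-treated controls.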

[9] = NCI Yeast Anticancer Drug Screen. Data for the wt2 strain (AID 169);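 also: 0% = growth of vehicle-treated yeast cultures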; conditions: S. cerevisiae wt2 strain growth inhibition, active compounds read high
Method in brief: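 Yeast cells were exposed to test compounds, and growth inhibition was measured relative to vehicle-treated controls.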

[10] = NCI Yeast Anticancer Drug Screen. Data for the mlh1 strain (AID 171);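 also: 0% = growth of vehicle-treated control cultures of the same strain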; conditions: S. cerevisiae mlh1 strain growth inhibition, active compounds read high
Method in brief: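 Yeast carrying a defined genetic alteration in DNA damage repair or cell cycle control were exposed to test compounds. Growth inhibition was measured relative to vehicle-treated controls.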

[11] = NCI Yeast Anticancer Drug Screen. Data for the sgs1 strain (AID 173);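 also: 0% = growth of vehicle-only control cultures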; conditions: S. cerevisiae sgs1 mutant, active compounds read high
Method in brief: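 Yeast mutant strains carrying defined defects in DNA damage repair or cell cycle control were exposed to test compounds. Growth inhibition was scored against vehicle-treated controls.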

[12] = NCI Yeast Anticancer Drug Screen. Data for the mlh1 rad18 strain (AID 175); conditions: S. cerevisiae mlh1 rad18 strain growth inhibition, active compounds read high
Method in brief: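 Growth inhibition of the yeast strain was measured after compound exposure and expressed relative to vehicle-treated controls. The strain carries defined defects in DNA damage repair.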

[13] = NCI Yeast Anticancer Drug Screen. Data for the rad18 strain (AID 177); conditions: S. cerevisiae rad18 mutant growth inhibition, active compounds read high
Method in brief: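 Yeast carrying a defined DNA damage repair alteration were exposed to compounds. Growth inhibition was expressed relative to vehicle-treated controls.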

[14] = at 5.0 µM (retest, dose inferred, filed as 0.5)
[15] = at 50.0 µM (retest, dose inferred, filed as 5.0)

Measured: growth inhibition

CCCCCCCCCCCCCCCCOCC(Cl)COP(=O)(O)OP(=O)(O)OCC1OC(n2cnc3c(N)ncnc32)C(O)C1O (stereo not drawn)
active: [2]; at 100.0 µM 97% | [3]; at 11.0 µM 75% | [3]; at 33.0 µM 86% | [3]; [15] 93% | [3]; at 100.0 µM 86% | [4]; [15] 73% | [5]; [14] 74% | [5]; [15] 96% | [5]; at 50.0 µM 88.4% | [7]; [15] 79% | [8]; [15] 73% | [10]; at 100.0 µM 78% | [11]; at 11.0 µM 93% | [11]; at 33.0 µM 95% | [11]; at 100.0 µM 92% | [12]; [15] 92%
inactive: [1]; at 1.2 µM 21% | [1]; at 3.7 µM 35% | [1]; at 11.0 µM 46% | [1]; at 33.0 µM 54% | [1]; at 100.0 µM 51% | [2]; at 1.2 µM 20% | [2]; at 3.7 µM 24% | [2]; at 11.0 µM 43% | [2]; at 33.0 µM 67% | [3]; at 1.2 µM 14% | [3]; at 3.7 µM 28% | [3]; [14] 49% | [3]; at 50.0 µM 54.4% | [4]; at 1.2 µM 14% | [4]; at 3.7 µM 6% | [4]; [14] 36% | [4]; at 11.0 µM 19% | [4]; at 33.0 µM 11% | [4]; at 50.0 µM 33.4% | [4]; at 100.0 µM 47% | [6]; at 1.2 µM 2% | [6]; at 3.7 µM 2% | [6]; at 11.0 µM -4% | [6]; at 33.0 µM 24% | [6]; at 100.0 µM 31% | [7]; [14] 24% | [7]; at 50.0 µM -30.4% | [8]; at 1.2 µM -12% | [8]; at 3.7 µM -25% | [8]; [14] 10% | [8]; at 11.0 µM -8% | [8]; at 33.0 µM 9% | [8]; at 50.0 µM 28.2% | [8]; at 100.0 µM 39% | [9]; at 1.2 µM -2% | [9]; at 3.7 µM -3% | [9]; at 11.0 µM 11% | [9]; at 33.0 µM 19% | [9]; at 100.0 µM 57% | [10]; at 1.2 µM 10% | [10]; at 3.7 µM -1% | [10]; at 11.0 µM 53% | [10]; at 33.0 µM 63% | [11]; at 1.2 µM 40% | [11]; at 3.7 µM 64% | [12]; [14] 36% | [12]; at 50.0 µM 48% | [13]; at 1.2 µM -4% | [13]; at 3.7 µM 0% | [13]; at 11.0 µM 22% | [13]; at 33.0 µM 39% | [13]; at 100.0 µM 59%
